According to PubChem BioAssay (NCI):
This is part of a sample that, as a whole, favours compounds with a hit. Of some 83,000 tested, about 20% had one in any assay.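 The test compound was applied at a single concentration to cells in 96-well plates for 48 hours, and percent growth was recorded.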 The source made the active and inactive calls. The calls were made as follows: active = growth percent below 10; inactive = the rest.

What was measured:
Experiment in all cases: NCI-60 one-dose screen, 48 h (100 = growth as untreated, 0 = no growth, -100 = all killed)
Conditions in all cases: 10 µM unless noted
T-47D breast = tested on: T-47D breast
BT-549 breast = tested on: BT-549 breast
MDA-MB-435 melanoma = tested on: MDA-MB-435 melanoma
SW-620 colon = tested on: SW-620 colon
MCF7 breast = tested on: MCF7 breast
HCT-116 colon = tested on: HCT-116 colon
HCC-2998 colon = tested on: HCC-2998 colon
KM12 colon = tested on: KM12 colon

Measured: growth

CCCCCCCCCCCCCCCCCCOP(=O)(O)O
inactive: T-47D breast 106% | BT-549 breast 114% | MDA-MB-435 melanoma 101% | SW-620 colon 91.3% | MCF7 breast 101% | HCT-116 colon 106% | HCC-2998 colon 108% | KM12 colon 110%

O=C(/C=C\c1ccc(NCc2ccc(C(=O)O)cc2)cc1)CCl
active: T-47D breast -22.8% | SW-620 colon 3.72% | HCT-116 colon -15.3%
inactive: BT-549 breast 64.3% | MDA-MB-435 melanoma 89.5% | MCF7 breast 24% | HCC-2998 colon 97.5% | KM12 colon 98.2%

O=CN/N=C/c1ccc(Cl)c([N+](=O)[O-])c1
inactive: T-47D breast 25.3% | BT-549 breast 42.6% | MDA-MB-435 melanoma 18.9% | SW-620 colon 17.6% | HCT-116 colon 16.2% | HCC-2998 colon 27.2%
active: MCF7 breast 6.05% | KM12 colon 7.24%

CC1(C)CC(=O)C2=C(C1)Oc1nc(N)c(C#N)c(N)c1C2c1ccc(F)cc1 (centres undefined)
inactive: T-47D breast 116% | BT-549 breast 100% | MDA-MB-435 melanoma 112% | SW-620 colon 101% | MCF7 breast 109% | HCT-116 colon 109% | HCC-2998 colon 132% | KM12 colon 109%

CC(O)CN(CCO)CCN(CCO)CC(C)O (centres undefined)
inactive: T-47D breast 100% | BT-549 breast 105% | MDA-MB-435 melanoma 106% | SW-620 colon 105% | MCF7 breast 94.5% | HCT-116 colon 104% | HCC-2998 colon 109% | KM12 colon 108%

COc1ccc(/C=C(/C(=O)N2CCCCC2)c2cc(OC)c(OC)c(OC)c2)cc1
active: MDA-MB-435 melanoma -51.3%
inactive: T-47D breast 45.8% | BT-549 breast 53.6% | SW-620 colon 23.2% | MCF7 breast 18.2% | HCT-116 colon 17.6% | HCC-2998 colon 46.8% | KM12 colon 16%

COc1ccc(/C=C2\CCCC3=C2N=C2SC=NN2C3c2ccc(OC)c(OC)c2)cc1OC (centres undefined)
active: HCT-116 colon 8.93%
inactive: T-47D breast 52.5% | BT-549 breast 38.5% | MDA-MB-435 melanoma 18.2% | SW-620 colon 29.7% | MCF7 breast 22.6% | HCC-2998 colon 57.1% | KM12 colon 28.2%

COc1cc2ncnc(-n3ncc4cc(NC(=O)Nc5ccccc5)ccc43)c2cc1OC
inactive: BT-549 breast 24.9% | MDA-MB-435 melanoma 31.6% | SW-620 colon 49.5% | HCC-2998 colon 34.1%
active: T-47D breast -7.28% | MCF7 breast -20.3% | HCT-116 colon 6.38% | KM12 colon 4.62%

NC(N)=N/N=C/c1cccc(Br)c1
inactive: T-47D breast 86.8% | BT-549 breast 87% | MDA-MB-435 melanoma 105% | SW-620 colon 102% | MCF7 breast 90.5% | HCT-116 colon 92.5% | HCC-2998 colon 101% | KM12 colon 107%

CCOc1ccc(/C=N/NC(=O)c2cccc3ccccc23)cc1OCC
inactive: T-47D breast 86.1% | BT-549 breast 86.5% | MDA-MB-435 melanoma 111% | SW-620 colon 105% | MCF7 breast 92.9% | HCT-116 colon 103% | HCC-2998 colon 105% | KM12 colon 103%

O=C(CCCC(=O)Nc1ccc(Cn2nnc3cc(Cl)c(Cl)cc32)cc1)Nc1ccc(CN2N=NC3C=C(Cl)C(Cl)=CC32)cc1 (centres undefined)
inactive: T-47D breast 49% | BT-549 breast 71.5% | MDA-MB-435 melanoma 87.8% | SW-620 colon 85.8% | MCF7 breast 66.6% | HCT-116 colon 75.1% | HCC-2998 colon 90.2% | KM12 colon 79.9%

O=C(CCl)c1ccc2c(c1)CCCC2
inactive: T-47D breast 87.9% | BT-549 breast 83.5% | MDA-MB-435 melanoma 111% | SW-620 colon 82.6% | MCF7 breast 86.5% | HCT-116 colon 84.2% | HCC-2998 colon 111% | KM12 colon 107%

CCCCCCCCCC[N+](C)(C)N
inactive: T-47D breast 96.7% | BT-549 breast 84.2% | MDA-MB-435 melanoma 91.9% | SW-620 colon 102% | MCF7 breast 98% | HCT-116 colon 95.5% | HCC-2998 colon 98.5% | KM12 colon 99.8%

C=CCSc1nnc(COc2ccc3c(C)c(Cc4ccccc4)c(=O)oc3c2C)o1
inactive: T-47D breast 96% | BT-549 breast 100% | MDA-MB-435 melanoma 103% | SW-620 colon 99.2% | MCF7 breast 95.7% | HCT-116 colon 95.6% | HCC-2998 colon 104% | KM12 colon 101%

c1ccc2[nH]c(-c3ccc(OCCCCCOc4ccc(-c5nc6ccccc6[nH]5)cc4)cc3)nc2c1
inactive: HCC-2998 colon 14.8% | KM12 colon 23.5%
active: T-47D breast -60.3% | BT-549 breast -13.5% | MDA-MB-435 melanoma 8.59% | SW-620 colon -3.03% | MCF7 breast -39.3% | HCT-116 colon -21.8%

COc1ccc(-c2nc(SCC(C)C)nc(Nc3ccccc3)c2C#N)cc1
inactive: T-47D breast 51.3% | BT-549 breast 101% | MDA-MB-435 melanoma 92.8% | SW-620 colon 67.8% | MCF7 breast 75.7% | HCT-116 colon 38.5% | HCC-2998 colon 99.3% | KM12 colon 97.9%

O=C1C(Cl)=C(SC2=NCCN2)C(=O)c2ccccc21
inactive: T-47D breast 49.7% | BT-549 breast 90.3% | MDA-MB-435 melanoma 62.7% | SW-620 colon 95.6% | MCF7 breast 61.1% | HCT-116 colon 65% | HCC-2998 colon 106% | KM12 colon 75.5%

COC(=O)c1cc(=O)nc(N/N=C/c2ccccc2O)s1
inactive: T-47D breast 73.1% | BT-549 breast 94.7% | MDA-MB-435 melanoma 100% | SW-620 colon 106% | HCT-116 colon 58.7% | HCC-2998 colon 89.1% | KM12 colon 95.3%
active: MCF7 breast 5.18%

CC(=O)/C(=C/c1ccc(-c2ccccc2)cc1)C(=O)c1ccccc1
inactive: T-47D breast 48.6% | BT-549 breast 89.5% | MDA-MB-435 melanoma 80.9% | SW-620 colon 85.5% | MCF7 breast 39.6% | HCT-116 colon 57.6% | HCC-2998 colon 98.9% | KM12 colon 80.5%

COC(=O)C(C)[C@H]1CC[C@@H]2[C@]1(C)CC=C1[C@]23C=C[C@]2(C[C@@H](OC(C)=O)CC[C@]12C)C(C(=O)OC)C3C(=O)OC (some centres undefined)
inactive: T-47D breast 78.2% | BT-549 breast 101% | MDA-MB-435 melanoma 95.1% | SW-620 colon 102% | MCF7 breast 83.9% | HCT-116 colon 63.7% | HCC-2998 colon 91.4% | KM12 colon 92.5%

COc1ccc(C2C3(C#N)C(N)=NC(=C(C#N)C#N)C23C#N)cc1OC (centres undefined)
inactive: T-47D breast 110% | BT-549 breast 93.3% | MDA-MB-435 melanoma 107% | SW-620 colon 106% | MCF7 breast 108% | HCT-116 colon 112% | HCC-2998 colon 122% | KM12 colon 118%

O=c1oc2ccc3ccccc3c2cc1-c1ccnc2[nH]c(=S)[nH]c(=O)c12
inactive: T-47D breast 103% | BT-549 breast 101% | MDA-MB-435 melanoma 106% | SW-620 colon 105% | MCF7 breast 96.8% | HCT-116 colon 93.9% | HCC-2998 colon 101% | KM12 colon 101%

CCCNC(=O)Oc1ccc(/C(=C(/C)Cc2ccc(OC)cc2)c2ccc(OCCN3CCCC3)cc2)cc1
inactive: T-47D breast 37% | BT-549 breast 82.7% | MDA-MB-435 melanoma 65.8% | SW-620 colon 77.7% | MCF7 breast 25.3% | HCT-116 colon 48.8% | HCC-2998 colon 62.5% | KM12 colon 78.7%

CC(C)C(=O)c1ccc(Cl)s1
inactive: T-47D breast 90.4% | BT-549 breast 104% | MDA-MB-435 melanoma 106% | SW-620 colon 107% | MCF7 breast 88.9% | HCT-116 colon 97% | HCC-2998 colon 99.7% | KM12 colon 100%

Oc1ccc(Br)cc1/C=N/NC(=S)NC12CC3CC(CC(C3)C1)C2
active: T-47D breast -4.11% | SW-620 colon -24.8% | MCF7 breast -17.4% | HCT-116 colon 8.08% | HCC-2998 colon -8.19% | KM12 colon -24.6%
inactive: BT-549 breast 64.3% | MDA-MB-435 melanoma 18.6%

CCOC(=O)NNc1[nH]c(-c2ccc(OC)cc2)cc1C#N
inactive: T-47D breast 44.1% | BT-549 breast 101% | MDA-MB-435 melanoma 85% | SW-620 colon 107% | MCF7 breast 69.2% | HCT-116 colon 85.4% | HCC-2998 colon 39.1% | KM12 colon 74.7%

COc1ccc(Cn2cc3c(c2-c2ccc(OC)cc2)CCc2cnoc2-3)cc1
inactive: T-47D breast 38.7% | BT-549 breast 30.3% | SW-620 colon 22.6%
active: MDA-MB-435 melanoma -29.7% | MCF7 breast 4.23% | HCT-116 colon 4.82% | HCC-2998 colon -30.2% | KM12 colon 5.5%

N=C(N)c1ccc(-c2ccc(-c3cc(Cl)cc(Cl)c3)s2)cc1
active: T-47D breast -54% | BT-549 breast -45.7% | MDA-MB-435 melanoma -90.2% | SW-620 colon -70.9% | MCF7 breast -72.5% | HCT-116 colon -78.7% | HCC-2998 colon -65.2% | KM12 colon -77.4%

Cc1ccc(OCCn2ccc(=O)n(CCOc3ccc(Cl)cc3C(=O)c3cc(C)cc(C)c3)c2=O)cc1
inactive: T-47D breast 39.5% | BT-549 breast 55.1% | SW-620 colon 29.7% | MCF7 breast 22.4% | HCT-116 colon 34.5% | HCC-2998 colon 64.5% | KM12 colon 36.9%
active: MDA-MB-435 melanoma -3.9%

CSC1=Nc2c(c(C)c(-c3ccccc3)n2CCCCl)C2=NC(=O)CN12
active: MDA-MB-435 melanoma -31.4%
inactive: T-47D breast 72.4% | BT-549 breast 61.2% | SW-620 colon 44.4% | MCF7 breast 36.3% | HCT-116 colon 26.7% | HCC-2998 colon 72.3% | KM12 colon 26.1%

COc1cc(NC(C)CCCN)c2nccc(C)c2c1OC (centres undefined)
inactive: T-47D breast 66.7% | BT-549 breast 98.2% | MDA-MB-435 melanoma 106% | SW-620 colon 83.5% | MCF7 breast 10.2% | HCT-116 colon 93.1% | HCC-2998 colon 96.7% | KM12 colon 101%

CCCCCCC(=O)C(C)C
inactive: T-47D breast 110% | BT-549 breast 102% | MDA-MB-435 melanoma 103% | SW-620 colon 106% | MCF7 breast 102% | HCT-116 colon 101% | HCC-2998 colon 105% | KM12 colon 103%

COCn1c(C(=O)OC)cc2oc(/C=C3/SC(=S)N(N)C3=O)cc21
inactive: T-47D breast 94.4% | BT-549 breast 80.8% | MDA-MB-435 melanoma 94.9% | SW-620 colon 97.6% | MCF7 breast 97% | HCT-116 colon 93.8% | HCC-2998 colon 102% | KM12 colon 92.3%
